Measured values published in PubChem BioAssay AID1851 (National Center for Advancing Translational Sciences (NCATS), 2009).
Several values for one entry are separate records, joined by “and”; a condition that tells them apart may be missing. Identical values can stand only once. In all, about 16,000 compounds went through this assay and about 5,800 (36%) were called active. Roughly 23% stayed inconclusive and do not appear here. Calls follow the shape of the dose curve; as a rule, active = well fitted curve in the direction sought with a large enough effect; inconclusive = small, poorly fitted or top-dose-only effect, or effect the other way; inactive = no such curve, though single readings can be large or run the other way. The list shows a part of the results.

Each molecule was assayed against Cytochrome P450 2C19 (Homo sapiens) (UniProt P33261) (assay: Cytochrome panel assay with activity outcomes). Details: recombinant CYP, pro-luciferin dealkylation, luminescence, p450-cyp2c19; series mostly up to 57.1 µM.
% is scaled to controls: 0 for no effect and ±100 for the full control effect.

Chain of Cytochrome P450 2C19 (Homo sapiens) (P33261 whole entry, looked up): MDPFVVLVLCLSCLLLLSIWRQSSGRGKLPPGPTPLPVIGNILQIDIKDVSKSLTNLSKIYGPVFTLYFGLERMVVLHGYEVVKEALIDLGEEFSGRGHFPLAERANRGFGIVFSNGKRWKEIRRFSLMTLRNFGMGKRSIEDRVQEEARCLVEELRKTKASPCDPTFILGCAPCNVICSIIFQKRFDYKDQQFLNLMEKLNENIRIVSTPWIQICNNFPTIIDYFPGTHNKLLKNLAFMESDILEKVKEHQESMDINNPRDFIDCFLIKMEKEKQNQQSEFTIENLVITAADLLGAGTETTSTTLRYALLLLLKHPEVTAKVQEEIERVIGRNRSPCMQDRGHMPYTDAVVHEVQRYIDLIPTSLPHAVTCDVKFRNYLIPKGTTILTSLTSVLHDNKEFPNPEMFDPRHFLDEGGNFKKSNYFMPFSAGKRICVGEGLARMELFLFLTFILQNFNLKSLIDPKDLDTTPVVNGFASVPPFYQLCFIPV

AC50, active:
COc1cccc(Cn2c(=O)c(-c3ccc(Cl)cc3)nc3cnc(N4CCNCC4)nc32)c1 25.1 µM, Cc1ccc(C)c2sc(NC(=O)c3ccc(N4CCCCC4)c([N+](=O)[O-])c3)nc12 2.82 µM, COC(=O)[C@@]1(Cc2ccccc2)[C@H]2c3cc(C(=O)N4CCCC4)n(Cc4ccc(O)c(OC)c4)c3C[C@H]2CN1C(=O)c1ccccc1 0.501 µM, COc1ccc(CNc2ccnc(-c3ccccc3Cl)n2)c(OC)c1 1.26 µM, c1ccc(-c2nc3ccccn3c2NCc2ccc3c(c2)OCO3)cc1 0.316 µM, O=C(Nc1ccc2oc(-c3ccccc3F)nc2c1)c1ccc2c(c1)OCCO2 3.98 µM, Cc1cc(NC(=O)CSc2n[nH]c(-c3cccs3)n2)no1 14.1 µM, Cc1ccccc1Oc1ncnc2oc(-c3ccccc3)cc12 3.98 µM, Cn1c(CN2CCCCC2)nc2cc(NC(=O)c3ccc(Cl)cc3)ccc21 28.2 µM, CCCn1nc2cc(C(=O)NCc3ccccc3OC)ccc2c1OCC 20 µM, Cc1cc(C)c(Cn2cnc(-c3ccc([N+](=O)[O-])cc3)c2)c(C)c1 3.16 µM, CN(C(=O)CC(NC(=O)c1ccccc1)(c1ccccc1)c1ccccc1)c1ccccc1 11.2 µM, COc1ccc(CNc2ccnc(-c3ccccc3C(F)(F)F)n2)c(OC)c1 10 µM, N#Cc1ccc(CN2CC3(CCN(C(=O)c4cccc(F)c4)CC3)C2)cc1 2 µM, COc1ccc2nc(N)sc2c1 31.6 µM, N#Cc1c(-n2ccnc2)cccc1-n1ccnc1 2.24 µM, COC(=O)N1CCC2(CC1)CN(c1ccccc1)C2 6.31 µM, C[C@H](NCCC(c1ccccc1)c1ccccc1)c1ccccc1 5.01 µM, Cc1ccccc1-c1cncnc1N(C)Cc1ccco1 5.01 µM, CCOc1cc(-c2noc(N)c2C#N)cc(OCC)c1OCC 15.8 µM, Cc1cc(NC(=O)CSc2nnc(-c3ccccc3)n2Cc2ccco2)no1 10 µM, CN1C(=O)/C(=C\c2ccccc2)Sc2ccc(C(=O)N3CCN(c4ccccn4)CC3)cc21 3.98 µM, Cc1cccc(-c2nc(CN3CCCC(C(=O)NC4CCCCC4)C3)c(C)o2)c1 (stereo not given) 22.4 µM, C[C@H](C(=O)c1ccccc1)[C@@H](c1ccccc1)N1CCOCC1 1.58 µM, N/C(=N\OC(=O)c1cc(-c2ccccc2)nc2ccccc12)c1ccc(Cl)cc1 7.94 µM, Cc1sc(NC(=O)c2ccco2)c(C(c2cccnc2)N2CCN(C)CC2)c1C (stereo not given) 20 µM, COc1cccc(-c2nc(NCc3cccnc3)c3ccccc3n2)c1 25.1 µM, CCCCc1ccc(-c2csc(/C(C#N)=C/c3ccc(C)o3)n2)cc1 5.62 µM, CSc1nc(Oc2ccc(F)cc2)c2ccccc2n1 7.08 µM, COc1cc2c(cc1OC)CN(C(=S)Nc1ccccc1)CC2 2.51 µM, O=C(Nc1ccc(F)cc1)c1ccc(-n2ccnc2)nc1 0.0708 µM, CN(CC(=O)Nc1ccc(F)c(F)c1)S(=O)(=O)c1cccc2nsnc12 3.55 µM, Cc1c(C(=O)NN2CCOCC2)nn(-c2ccc(Cl)cc2Cl)c1-c1ccc(I)cc1 7.94 µM, CCC(=O)NC(=S)N1CCN(c2ccc([N+](=O)[O-])cc2Cl)CC1 2.82 µM, COc1ccc(CC(=O)Nc2cccc(/C(C)=N/NC(=O)c3cccc([N+](=O)[O-])c3)c2)cc1 14.1 µM, O=C(CCC(=O)OCc1ccc(C(=O)Oc2ccccc2)cc1)Nc1cccc2ccccc12 11.2 µM, O=C1CN=C(Nc2ccccc2)N1Cc1cccs1 14.1 µM, CC(C)(C)NC(=O)COC(=O)c1cncc(Br)c1 22.4 µM, CN(/C=C/C(=O)C(F)(F)F)Cc1ccccc1 8.91 µM, Clc1ccc(-c2nnc(CCc3ccccc3)o2)c(Cl)c1 1.41 µM, COc1ccc(N(C(=O)COc2ccccc2OC)S(=O)(=O)c2ccc(C)cc2)cc1 5.01 µM, Cc1cc(C)c(S(=O)(=O)N2CCN(c3ccc([N+](=O)[O-])c(NCC4CCCO4)c3)CC2)c(C)c1 (stereo not given) 3.16 µM, Cc1ccc(C2CC2C(=O)NN)cc1 (stereo not given) 3.55 µM

AC50, inactive:
CN(Cc1n[nH]c(=S)n1C)S(=O)(=O)c1ccccc1, CC(=O)Nc1c(I)c(C(=O)N[C@H]2[C@@H](O)[C@H](O)[C@H](CO)O[C@@H]2O)c(I)c(N(C)C(C)=O)c1I, Cc1ccc(-c2ccc(/C=N\NC(=O)c3cc4c(ccc5ccccc54)o3)o2)cc1[N+](=O)[O-], N#C/C(=C\c1ccc(O)c(O)c1)C(=O)c1ccc(O)c(O)c1, CCCS(=O)(=O)N1CCCC(C(=O)NCCN(C)Cc2ccccc2)C1 (stereo not given), CC1(C)S[C@@H]2[C@H](NC(=O)[C@@H](N)c3ccc(O)cc3)C(=O)N2[C@H]1C(=O)O, Cn1c(=O)c(-c2cc(F)cc(F)c2)nc2cnc(Oc3ccccc3)nc21, COc1ccccc1CN1CCCC2(CCN(C(C)=O)CC2)C1, Cn1c(=O)c(-c2ccc(F)cc2)nc2cnc(Oc3ccccc3)nc21, CCCC[S@@](=N)(=O)CC[C@@H](N)C(=O)O, CCN1CCN(Cc2ccc(NC(=O)Nc3cccs3)cc2)CC1, COc1ccc(/C(O)=C2\C(=O)C(=O)N(c3cc(C)on3)C2c2ccc(OC)c(OC)c2)cc1OC (stereo not given), CCn1c(=O)[nH]c2ccccc21, Cc1ccc(-n2cnc(=O)c3cccnc32)cc1, COc1ccccc1CN1CC[C@@]2(CCCN(C(C)=O)C2)C1, CS(=O)(=O)N1CCC2(CCN(Cc3nccs3)CC2)CC1, COc1ncc2nc(-c3cccs3)c(=O)n(CCC#N)c2n1, Cc1nc2ccccn2c1/C(O)=C1\C(=O)C(=O)N(CCN2CCOCC2)C1c1cccnc1 (stereo not given), CC(=O)OCC1=C(C(=O)O)N2C(=O)[C@@H](NC(=O)Cc3cccs3)[C@@H]2SC1, O=C(c1cccc(F)c1)N1CCC2(CCCN(Cc3ccccc3)C2)CC1, CN[C@@H]1[C@H](O[C@H]2[C@@H](O[C@@H]3[C@@H](O)[C@@H](O)[C@@H](N=C(N)N)[C@@H](O)[C@@H]3N=C(N)N)O[C@@H](C)[C@]2(O)CO)O[C@H](CO)[C@@H](O)[C@@H]1O, O=c1[nH]ncn2cccc12, Cn1c(=O)c2c(ncn2CCO)n(C)c1=O, C[C@@H]1c2cccc(O)c2C(O)=C2C(=O)[C@@]3(O)C(O)=C(C(N)=O)C(=O)[C@@H](N(C)C)[C@@H]3[C@@H](O)[C@@H]21, COc1ccc(NC(=O)N2CCC3(CC2)CCN(C(=O)c2csnn2)CC3)cc1, CS(=O)(=O)Nc1cccc(-c2nc(N3CCOCC3)c3ccccc3n2)c1, N#Cc1c(-c2ccccc2)nc(-c2ccccc2)[nH]c1=O, CCC/C=C(\CCC)C(NC(=O)Oc1ccc(F)cc1)c1ccc(C(=O)OC)cc1 (stereo not given), Cn1cc(-c2nc3cncnc3n(Cc3ccc(F)cc3)c2=O)c2ccccc21, CC(C)C[C@H](NC(=O)[C@@H](O)[C@@H](N)Cc1ccccc1)C(=O)O, FC(F)(F)c1cnc(/C=C/Nc2ccccc2Cl)c(Cl)c1, COCCNc1ncnc2ccc(-c3ccc(C(=O)N(C)C)cc3)cc12, COc1ccc(NC(=O)N2CCC3(CC2)CCN(S(=O)(=O)c2ccccc2)CC3)cc1, CC(=O)N(C[C@@H](C)C(=O)O)c1c(I)cc(I)c(N)c1I, COc1c(F)c(F)c(C(=O)O)c(Nc2ccc(C)cc2)c1F, Cc1ccc2cc(C(=O)O)c(C)nc2c1, O=C1c2cccnc2C(O)N1C1CCCCC1 (stereo not given), O=C(NC1CCCc2ccccc21)c1ccc(=O)[nH]c1 (stereo not given), CCN(CC)N=Nc1[nH]nc2nc(C)cc(C)c12, CC(=O)N1CCC2(CCN(Cc3nccs3)CC2)CC1

activity, negative = inhibition, inactive:
c1ccc(CCNc2ccccn2)nc1 10.5% [at 11.4 µM], O=C(O)/C=C\C(=O)Nc1ccc2c(c1)-c1ccccc1C2 -24.1% [at 11.4 µM], c1ccc(/C(=N/Nc2nc3ccccc3s2)c2ccccn2)cc1 -42.9% [at 11.4 µM], CC(=O)Oc1ccc(C(c2ccc(OC(C)=O)cc2)c2ccccn2)cc1 -19.5% [at 25.6 µM], O=S(=O)(O)c1cc(O)c2c(O)c(N=Nc3cccc4ccccc34)c(S(=O)(=O)O)cc2c1 -44.3% [at 11.4 µM], NCC(=O)Nc1ccc(Cl)cc1C(=O)c1ccc[nH]1 -10.9% [at 11.4 µM], COCn1c2ccccc2c2nnc(C(C)=O)nc21 5.57% [at 11.4 µM] and -2.14% [at 11.4 µM], CCN(CC)C[C@@H](O)CN1CCCCc2nc(C)c(C)cc21 32.1% [at 11.4 µM], Cc1nc2ccccc2nc1-c1ccc(N=[N+]([O-])c2ccc(-c3nc4ccccc4nc3C)cc2)cc1 64.3% [at 11.4 µM], CC(C)c1ccc(/C(C(=O)O)=C(\O)C(=O)O)cc1 -8.84% [at 11.4 µM], CN(C)CCOC(=O)c1ccc(N)cc1 -21.2% [at 11.4 µM], CO[C@@H](NC(N)=O)C(=O)O 20.6% [at 11.4 µM]
